From ChEMBL document CHEMBL3988442, “University of Dundee, Small-Polar-MMV Screening Library” (2021) come the findings set out here.

The experiment deals with T1, Proteasome subunit beta (Trypanosoma cruzi) (UniProt O96673).
T1 sequence (whole entry): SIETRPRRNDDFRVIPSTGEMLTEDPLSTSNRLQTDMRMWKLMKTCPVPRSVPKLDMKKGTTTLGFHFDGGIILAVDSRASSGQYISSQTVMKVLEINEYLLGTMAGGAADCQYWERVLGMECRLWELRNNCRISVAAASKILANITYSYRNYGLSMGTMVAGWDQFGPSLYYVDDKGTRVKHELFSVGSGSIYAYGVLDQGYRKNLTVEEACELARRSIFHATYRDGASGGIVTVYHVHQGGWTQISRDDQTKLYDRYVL
The experiment can be described thus: Trypanosoma cruzi proteasome chymotrypsin-like activity (TcProtChymo) assay. Details: scale not given: in the data most compounds retested in dose-response had high values. To be noted: 9.37 µM. It is filed as functional.
For `CC(=O)N1CCCN(Cc2csc(-c3ncccn3)n2)CC1`, the Percent Effect worked out at 20.4%. The value for `O=C(NCCc1ccn(-c2ccccc2)n1)N1CCC1` was 25.5%.

`O=C(NC1CC1)[C@H]1C[C@@H]2CCN(CCc3ccccc3)C[C@H]2O1`: the Percent Effect was determined as 4.85%. In the case of `CC1c2ncc(CN3CCN(C)CC3)n2CCN1CC1CC1` (centres undefined) it was 6.33%; in that of `O=S(=O)(c1cccs1)N1CC[C@H](O)[C@@H]1Cc1ccncc1`, 22.9%. The value for `COCc1nc2cc(NCc3ccncc3)ccc2o1` was 13.4%; that for `CCn1cc(CN(C)C(=O)c2cccc(CCC(C)(C)O)c2)cn1` was 15%. The value for `COCCCNC(=O)CCn1nc(C)c2ccccc21` was 15%; that for `CCc1nc(CN2CCCC(NCc3ccc(C(N)=O)cc3)C2)no1` (centres undefined) was -0.246%.

As to `CCS(=O)(=O)N1CCO[C@H]2[C@H](OCCCn3cccn3)CC[C@@H]21`, the Percent Effect is 5.3%. In the case of `Cc1nccn1C1CCCN(C(=O)c2ccc3c(c2)COC3)C1` (centres undefined) it was -5.39%; in that of `Cc1cc(C)n(-c2ccc(CNCc3ccc(OC(C)C)cc3)cn2)n1`, 15.5%; in that of `CCc1nc(C2CCCN2Cc2nc3ccccc3o2)no1` (centres undefined), 2.67%. Take `CC(C)N1CCC(Cc2cc(-c3ccccc3C(=O)O)ncn2)CC1`: the Percent Effect came to 5.3%. The value for `CC(=O)c1cccc(OCCCC(=O)NCC2CCCN2C)c1` (centres undefined) was 11.7%. In the case of `CN1C(=O)C[C@@H]2[C@@H]1CCN2C(=O)c1ccc[nH]1` it was 10.7%; in that of `Cc1cc(C)n(-c2cncc(N3CCN(C(=O)C(C)(C)C)CC3)n2)n1`, 13.3%. The value for `C1CCCN(c2nc(C3CC3)ns2)CC1` was 12.2%; that for `Cn1cnnc1S(=O)(=O)C1CCN(S(=O)(=O)C2CC2)CC1` was 9.41%.

Take `O=C(O)c1ccc(S(=O)(=O)Nc2ccc(Cl)c(F)c2)c(F)c1`: the Percent Effect is -1.08%. In the case of `c1ccc(OCCN2CCCC(c3noc(C4CC4)n3)C2)cc1` (centres undefined) it was 10.1%; in that of `Cn1ccc(C(=O)N2CCN(CCc3ccccc3)CC2)cc1=O`, 13%; in that of `CN(Cc1cccs1)C(=O)CN1CCCC1Cn1cncn1` (centres undefined), 20.3%. In the case of `CNC(=O)C1(CCCc2ccncc2)CCCN1` (centres undefined) it was 12.3%; in that of `c1cn(Cc2nnc(C3CCN(C4CCOCC4)CC3)n2C2CC2)cn1`, 26.7%. The value for `COC(=O)CCc1c(C)nc2cc(O)nn2c1C` was 9.46%; that for `CCN(CC1CCCO1)C(=O)Nc1cc(OC)c(OC)cc1C` (centres undefined) was 9.26%. `Cc1noc(C(C)C)c1C(=O)NCC(c1ccsc1)N(C)C` (centres undefined): the Percent Effect came out at 13.3%. As for `O=C(Cc1ccccn1)N1C[C@@H]2CC[C@H](C1)N(Cc1ccccc1)C2=O`, the Percent Effect was 14.7%. The value for `COCCn1cc(C(=O)N2CCCC2c2cc(C)no2)ccc1=O` (centres undefined) was 9.48%; that for `CC(C)c1noc(CCCC(=O)N2CCC(Cc3cccnc3)CC2)n1` was -2.05%.

As to `Cc1nn(-c2ccccc2)c2c1C(c1ccc(C(=O)O)cc1)CC(=O)N2` (centres undefined), the Percent Effect was 7.85%. Turning to `CC(OCC1CC1)C(=O)N1CCCN(c2ncccc2C#N)CC1` (centres undefined), the Percent Effect worked out at 2.79%. In the case of `CCN(Cc1ccc2c(c1)OCCO2)S(=O)(=O)N(C)C(C)C` it was 3.38%; in that of `CC(C)N(C)C(=O)C1=NOC2(CCN(C(=O)c3ccncc3)C2)C1` (centres undefined), 12.6%.

`CN1CCCC1c1cccc(Cc2ccccc2F)n1` (centres undefined): the Percent Effect is -1.87%. The value for `Cc1cc(CNc2ccc(C(=O)N3CCCC(C)C3)cc2C)no1` (centres undefined) was 3.72%; that for `Cn1nc(C#N)c2c1CN(C(=O)c1cccnc1)CCC2` was 3.13%; that for `CCOCCCNC(=O)c1nn(CC)cc1Cl` was 12.8%.
